Experimental data as given in ChEMBL document CHEMBL2218924, “A broad activity screen in support of a chemogenomic map for kinase signalling research and drug discovery” (Biochem J, 2013).

How the values were obtained:
[1] = target: Homeodomain-interacting protein kinase 3 (Homo sapiens) (UniProt Q9H422); conditions: at 10 µM
[2] = target: T1, Serine/threonine-protein kinase haspin (Homo sapiens) (UniProt Q8TF76); conditions: at 1 µM
T1 sequence (whole entry): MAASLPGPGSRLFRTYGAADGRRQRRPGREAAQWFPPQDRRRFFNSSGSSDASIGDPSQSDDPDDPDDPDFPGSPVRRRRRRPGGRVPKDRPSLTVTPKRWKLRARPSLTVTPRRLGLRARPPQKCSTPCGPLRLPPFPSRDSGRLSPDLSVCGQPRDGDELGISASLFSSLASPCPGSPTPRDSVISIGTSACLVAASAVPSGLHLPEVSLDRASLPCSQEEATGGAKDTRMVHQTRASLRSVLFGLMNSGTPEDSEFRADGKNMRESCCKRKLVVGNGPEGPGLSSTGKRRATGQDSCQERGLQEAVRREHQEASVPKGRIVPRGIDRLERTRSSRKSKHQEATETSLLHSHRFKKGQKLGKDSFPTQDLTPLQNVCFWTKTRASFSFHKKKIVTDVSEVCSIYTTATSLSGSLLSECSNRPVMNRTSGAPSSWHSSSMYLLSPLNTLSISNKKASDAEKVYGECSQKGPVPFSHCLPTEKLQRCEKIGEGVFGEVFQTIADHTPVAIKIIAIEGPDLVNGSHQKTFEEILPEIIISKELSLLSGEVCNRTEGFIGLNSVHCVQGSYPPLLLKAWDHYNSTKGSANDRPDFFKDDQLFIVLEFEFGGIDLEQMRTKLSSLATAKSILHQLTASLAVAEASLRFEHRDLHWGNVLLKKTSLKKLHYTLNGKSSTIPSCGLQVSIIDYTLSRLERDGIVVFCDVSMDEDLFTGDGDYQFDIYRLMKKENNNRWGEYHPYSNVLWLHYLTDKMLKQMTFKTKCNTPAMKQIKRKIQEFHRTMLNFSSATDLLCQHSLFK

[3] = target: T1, Serine/threonine-protein kinase haspin (Homo sapiens); conditions: at 10 µM
[4] = target: Tyrosine-protein kinase HCK (Homo sapiens) (UniProt P08631); conditions: at 1 µM
[5] = target: Tyrosine-protein kinase HCK (Homo sapiens) (UniProt P08631); conditions: at 10 µM
[6] = target: Tyrosine-protein kinase HCK (Homo sapiens) (UniProt P08631); conditions: at 1 µM; remark: listed apart in the source
[7] = target: Tyrosine-protein kinase HCK (Homo sapiens) (UniProt P08631); conditions: at 10 µM; remark: listed apart in the source
[8] = target: Insulin-like growth factor 1 receptor (Homo sapiens) (UniProt P08069); conditions: at 1 µM
[9] = target: Insulin-like growth factor 1 receptor (Homo sapiens) (UniProt P08069); conditions: at 10 µM
[10] = target: T2, Protein kinase C zeta type (Homo sapiens) (UniProt Q05513); conditions: at 10 µM
T2 sequence (whole entry): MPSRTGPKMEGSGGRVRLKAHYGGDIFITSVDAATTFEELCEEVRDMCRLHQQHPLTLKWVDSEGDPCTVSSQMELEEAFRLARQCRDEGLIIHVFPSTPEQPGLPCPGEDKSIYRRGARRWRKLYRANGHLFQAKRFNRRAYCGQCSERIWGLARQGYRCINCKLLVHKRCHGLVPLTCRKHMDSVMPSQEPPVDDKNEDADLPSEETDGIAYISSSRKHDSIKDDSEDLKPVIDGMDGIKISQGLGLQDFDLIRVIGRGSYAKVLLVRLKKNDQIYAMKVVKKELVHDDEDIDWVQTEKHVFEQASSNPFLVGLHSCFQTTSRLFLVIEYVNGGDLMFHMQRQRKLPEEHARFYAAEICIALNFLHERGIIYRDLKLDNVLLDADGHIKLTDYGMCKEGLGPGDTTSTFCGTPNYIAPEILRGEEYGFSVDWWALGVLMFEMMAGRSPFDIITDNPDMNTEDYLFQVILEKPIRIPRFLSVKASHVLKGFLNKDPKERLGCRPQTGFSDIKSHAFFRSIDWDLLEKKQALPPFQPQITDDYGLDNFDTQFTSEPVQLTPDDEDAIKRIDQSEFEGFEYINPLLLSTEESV

[11] = target: Protein kinase C eta type (Homo sapiens) (UniProt P24723); conditions: at 1 µM
[12] = target: Protein kinase C eta type (Homo sapiens) (UniProt P24723); conditions: at 10 µM
[13] = target: Protein kinase C theta type (Homo sapiens) (UniProt Q04759); conditions: at 1 µM
[14] = target: Protein kinase C theta type (Homo sapiens) (UniProt Q04759); conditions: at 10 µM
[15] = target: T3, Protein kinase C iota type (Homo sapiens) (UniProt P41743); conditions: at 1 µM
T3 sequence (whole entry): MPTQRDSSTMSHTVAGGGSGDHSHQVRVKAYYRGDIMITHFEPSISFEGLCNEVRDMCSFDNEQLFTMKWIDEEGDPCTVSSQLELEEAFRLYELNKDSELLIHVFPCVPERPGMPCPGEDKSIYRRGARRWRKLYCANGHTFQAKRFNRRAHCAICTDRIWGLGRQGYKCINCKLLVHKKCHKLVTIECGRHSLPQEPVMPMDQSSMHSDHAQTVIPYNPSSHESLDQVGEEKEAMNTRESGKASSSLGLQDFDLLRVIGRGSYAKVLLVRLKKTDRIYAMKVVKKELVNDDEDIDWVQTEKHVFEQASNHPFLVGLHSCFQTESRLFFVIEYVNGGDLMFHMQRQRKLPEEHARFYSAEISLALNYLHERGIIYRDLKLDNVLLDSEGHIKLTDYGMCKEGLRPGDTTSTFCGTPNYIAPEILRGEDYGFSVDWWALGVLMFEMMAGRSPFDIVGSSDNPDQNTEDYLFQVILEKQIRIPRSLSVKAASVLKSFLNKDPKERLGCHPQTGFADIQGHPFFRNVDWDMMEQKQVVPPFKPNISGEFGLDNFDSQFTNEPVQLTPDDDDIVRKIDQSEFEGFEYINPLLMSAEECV

[16] = target: T3, Protein kinase C iota type (Homo sapiens); conditions: at 10 µM
[17] = target: T4, Serine/threonine-protein kinase D1 (Homo sapiens) (UniProt Q15139); conditions: at 1 µM
T4 sequence (whole entry): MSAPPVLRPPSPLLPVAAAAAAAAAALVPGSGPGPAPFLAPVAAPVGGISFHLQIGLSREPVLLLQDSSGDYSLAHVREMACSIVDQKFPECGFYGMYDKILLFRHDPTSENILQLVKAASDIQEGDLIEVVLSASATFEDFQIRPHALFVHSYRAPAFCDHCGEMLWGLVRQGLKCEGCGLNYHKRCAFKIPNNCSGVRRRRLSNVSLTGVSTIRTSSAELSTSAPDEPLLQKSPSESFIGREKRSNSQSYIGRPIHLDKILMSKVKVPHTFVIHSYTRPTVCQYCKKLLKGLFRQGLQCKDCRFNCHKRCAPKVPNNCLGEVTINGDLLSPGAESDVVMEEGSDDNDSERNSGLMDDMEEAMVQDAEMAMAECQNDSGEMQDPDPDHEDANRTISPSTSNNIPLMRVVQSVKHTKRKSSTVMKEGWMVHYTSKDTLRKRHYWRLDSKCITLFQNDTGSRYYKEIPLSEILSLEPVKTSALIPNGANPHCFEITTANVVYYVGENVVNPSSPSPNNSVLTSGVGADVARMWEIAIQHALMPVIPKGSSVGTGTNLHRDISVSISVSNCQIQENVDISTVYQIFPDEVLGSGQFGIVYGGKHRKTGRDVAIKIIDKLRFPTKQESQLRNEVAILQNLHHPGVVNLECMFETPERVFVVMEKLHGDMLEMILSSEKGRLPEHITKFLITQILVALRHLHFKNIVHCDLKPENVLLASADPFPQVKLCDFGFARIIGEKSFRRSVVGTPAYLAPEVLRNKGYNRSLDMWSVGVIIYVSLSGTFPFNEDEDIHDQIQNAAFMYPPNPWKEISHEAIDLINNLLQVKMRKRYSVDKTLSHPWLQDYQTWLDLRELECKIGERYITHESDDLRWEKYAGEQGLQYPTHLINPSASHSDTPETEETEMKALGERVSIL

[18] = target: T4, Serine/threonine-protein kinase D1 (Homo sapiens); conditions: at 10 µM
[19] = target: T5, Serine/threonine-protein kinase D2 (Homo sapiens) (UniProt Q9BZL6); conditions: at 1 µM
T5 sequence (whole entry): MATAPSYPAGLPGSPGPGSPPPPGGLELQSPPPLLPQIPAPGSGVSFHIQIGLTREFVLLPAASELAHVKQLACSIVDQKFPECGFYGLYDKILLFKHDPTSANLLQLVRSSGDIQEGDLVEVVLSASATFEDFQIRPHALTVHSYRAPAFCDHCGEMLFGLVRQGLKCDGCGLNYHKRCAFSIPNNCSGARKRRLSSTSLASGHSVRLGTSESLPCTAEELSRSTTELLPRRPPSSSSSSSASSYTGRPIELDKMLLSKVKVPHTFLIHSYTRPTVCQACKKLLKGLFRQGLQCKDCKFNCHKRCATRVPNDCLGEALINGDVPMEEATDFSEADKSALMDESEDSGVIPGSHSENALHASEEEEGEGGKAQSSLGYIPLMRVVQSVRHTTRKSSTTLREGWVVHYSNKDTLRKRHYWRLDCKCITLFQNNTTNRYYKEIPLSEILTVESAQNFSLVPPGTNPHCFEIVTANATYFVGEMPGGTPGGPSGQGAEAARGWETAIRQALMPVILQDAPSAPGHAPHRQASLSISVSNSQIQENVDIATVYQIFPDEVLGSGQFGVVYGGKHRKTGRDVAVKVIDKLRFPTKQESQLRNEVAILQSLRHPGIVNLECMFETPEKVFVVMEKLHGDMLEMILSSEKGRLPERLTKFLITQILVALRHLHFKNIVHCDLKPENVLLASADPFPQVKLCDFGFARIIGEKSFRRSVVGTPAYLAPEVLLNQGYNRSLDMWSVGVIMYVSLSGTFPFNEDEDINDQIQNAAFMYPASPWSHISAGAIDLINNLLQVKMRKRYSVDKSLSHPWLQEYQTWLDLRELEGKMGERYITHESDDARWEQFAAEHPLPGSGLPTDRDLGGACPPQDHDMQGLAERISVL

[20] = target: T5, Serine/threonine-protein kinase D2 (Homo sapiens); conditions: at 10 µM

Homeodomain-interacting protein kinase 3 (Homo sapiens), sequence (Q9H422 whole entry, looked up): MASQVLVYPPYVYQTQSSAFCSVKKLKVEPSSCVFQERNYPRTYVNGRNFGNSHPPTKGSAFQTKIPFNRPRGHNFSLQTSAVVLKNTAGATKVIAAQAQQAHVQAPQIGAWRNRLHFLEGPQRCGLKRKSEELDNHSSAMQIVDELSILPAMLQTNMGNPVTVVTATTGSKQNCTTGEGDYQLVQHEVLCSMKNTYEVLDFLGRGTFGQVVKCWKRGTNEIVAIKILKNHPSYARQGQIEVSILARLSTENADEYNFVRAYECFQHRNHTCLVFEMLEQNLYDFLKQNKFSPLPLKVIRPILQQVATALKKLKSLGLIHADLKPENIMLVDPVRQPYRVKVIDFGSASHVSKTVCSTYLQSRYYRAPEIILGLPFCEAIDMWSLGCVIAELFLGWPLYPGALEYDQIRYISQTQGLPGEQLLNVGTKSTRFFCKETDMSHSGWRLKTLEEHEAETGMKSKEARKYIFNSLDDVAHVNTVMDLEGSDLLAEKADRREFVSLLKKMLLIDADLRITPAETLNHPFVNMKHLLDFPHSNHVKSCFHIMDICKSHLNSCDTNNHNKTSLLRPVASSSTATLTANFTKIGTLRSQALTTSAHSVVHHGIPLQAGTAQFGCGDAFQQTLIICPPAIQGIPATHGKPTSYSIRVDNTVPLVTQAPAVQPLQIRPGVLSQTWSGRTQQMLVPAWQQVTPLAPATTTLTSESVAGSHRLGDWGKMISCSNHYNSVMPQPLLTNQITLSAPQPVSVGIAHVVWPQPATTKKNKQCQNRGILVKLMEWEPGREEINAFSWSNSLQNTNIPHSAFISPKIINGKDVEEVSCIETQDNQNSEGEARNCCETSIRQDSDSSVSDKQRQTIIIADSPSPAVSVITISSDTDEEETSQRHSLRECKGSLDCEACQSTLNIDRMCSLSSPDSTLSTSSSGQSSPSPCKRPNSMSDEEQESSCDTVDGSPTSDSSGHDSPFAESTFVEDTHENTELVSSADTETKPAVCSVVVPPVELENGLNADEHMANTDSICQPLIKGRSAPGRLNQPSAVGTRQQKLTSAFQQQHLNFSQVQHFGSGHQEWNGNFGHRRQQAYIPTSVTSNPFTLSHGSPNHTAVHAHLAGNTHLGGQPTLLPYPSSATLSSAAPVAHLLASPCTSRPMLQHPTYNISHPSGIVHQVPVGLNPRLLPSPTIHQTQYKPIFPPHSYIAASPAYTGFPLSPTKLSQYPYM
Protein kinase C eta type (Homo sapiens), sequence (P24723 whole entry): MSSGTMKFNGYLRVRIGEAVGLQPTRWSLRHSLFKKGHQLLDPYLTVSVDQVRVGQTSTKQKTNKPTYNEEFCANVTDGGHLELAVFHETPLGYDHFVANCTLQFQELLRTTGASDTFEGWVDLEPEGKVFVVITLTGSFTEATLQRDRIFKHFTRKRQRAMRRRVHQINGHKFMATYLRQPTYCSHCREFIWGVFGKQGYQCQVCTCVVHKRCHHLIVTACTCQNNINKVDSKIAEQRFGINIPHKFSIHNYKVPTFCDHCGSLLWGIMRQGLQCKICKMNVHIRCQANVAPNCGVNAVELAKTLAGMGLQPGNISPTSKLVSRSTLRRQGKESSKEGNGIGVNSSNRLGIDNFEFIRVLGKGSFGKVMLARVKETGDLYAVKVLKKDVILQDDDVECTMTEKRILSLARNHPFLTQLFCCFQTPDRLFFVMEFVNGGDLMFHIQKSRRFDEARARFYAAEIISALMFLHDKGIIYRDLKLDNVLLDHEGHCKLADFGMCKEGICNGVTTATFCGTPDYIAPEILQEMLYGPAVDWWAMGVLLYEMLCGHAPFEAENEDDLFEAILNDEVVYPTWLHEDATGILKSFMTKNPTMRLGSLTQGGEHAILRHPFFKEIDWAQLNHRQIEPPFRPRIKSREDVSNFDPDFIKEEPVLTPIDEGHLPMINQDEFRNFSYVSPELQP
Tyrosine-protein kinase HCK (Homo sapiens), sequence (P08631 2-526 limits assumed): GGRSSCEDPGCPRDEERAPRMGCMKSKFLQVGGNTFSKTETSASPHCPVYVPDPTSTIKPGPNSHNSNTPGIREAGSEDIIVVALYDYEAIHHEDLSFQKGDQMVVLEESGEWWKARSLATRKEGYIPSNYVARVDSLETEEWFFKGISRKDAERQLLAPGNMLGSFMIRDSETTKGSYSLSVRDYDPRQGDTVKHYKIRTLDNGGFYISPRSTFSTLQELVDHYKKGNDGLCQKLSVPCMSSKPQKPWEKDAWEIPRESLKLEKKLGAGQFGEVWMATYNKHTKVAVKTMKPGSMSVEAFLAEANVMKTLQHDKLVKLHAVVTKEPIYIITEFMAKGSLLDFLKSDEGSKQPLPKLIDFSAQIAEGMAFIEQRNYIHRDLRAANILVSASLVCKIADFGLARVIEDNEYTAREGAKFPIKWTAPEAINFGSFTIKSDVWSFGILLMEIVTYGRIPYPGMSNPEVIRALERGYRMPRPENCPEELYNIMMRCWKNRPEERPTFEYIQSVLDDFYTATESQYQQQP
Insulin-like growth factor 1 receptor (Homo sapiens), sequence (P08069 31-736 limits assumed): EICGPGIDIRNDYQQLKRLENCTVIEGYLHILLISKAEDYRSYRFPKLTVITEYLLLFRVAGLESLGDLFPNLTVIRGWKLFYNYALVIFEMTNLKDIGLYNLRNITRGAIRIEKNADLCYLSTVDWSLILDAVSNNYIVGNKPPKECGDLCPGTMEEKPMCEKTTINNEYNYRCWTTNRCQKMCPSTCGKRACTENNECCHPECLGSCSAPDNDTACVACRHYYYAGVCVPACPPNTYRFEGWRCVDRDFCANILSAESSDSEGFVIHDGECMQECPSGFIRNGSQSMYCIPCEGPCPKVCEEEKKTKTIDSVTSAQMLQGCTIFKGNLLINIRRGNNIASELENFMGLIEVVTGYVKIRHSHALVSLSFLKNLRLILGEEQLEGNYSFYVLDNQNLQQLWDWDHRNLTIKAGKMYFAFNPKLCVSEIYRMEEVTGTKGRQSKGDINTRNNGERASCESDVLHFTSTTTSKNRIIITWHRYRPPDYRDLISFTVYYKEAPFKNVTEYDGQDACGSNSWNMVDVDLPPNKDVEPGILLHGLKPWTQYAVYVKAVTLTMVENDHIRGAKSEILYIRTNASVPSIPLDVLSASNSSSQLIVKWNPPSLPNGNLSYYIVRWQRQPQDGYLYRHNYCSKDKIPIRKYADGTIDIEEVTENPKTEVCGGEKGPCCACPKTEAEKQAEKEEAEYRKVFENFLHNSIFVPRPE
Insulin-like growth factor 1 receptor (Homo sapiens), sequence (P08069 741-1367 limits assumed): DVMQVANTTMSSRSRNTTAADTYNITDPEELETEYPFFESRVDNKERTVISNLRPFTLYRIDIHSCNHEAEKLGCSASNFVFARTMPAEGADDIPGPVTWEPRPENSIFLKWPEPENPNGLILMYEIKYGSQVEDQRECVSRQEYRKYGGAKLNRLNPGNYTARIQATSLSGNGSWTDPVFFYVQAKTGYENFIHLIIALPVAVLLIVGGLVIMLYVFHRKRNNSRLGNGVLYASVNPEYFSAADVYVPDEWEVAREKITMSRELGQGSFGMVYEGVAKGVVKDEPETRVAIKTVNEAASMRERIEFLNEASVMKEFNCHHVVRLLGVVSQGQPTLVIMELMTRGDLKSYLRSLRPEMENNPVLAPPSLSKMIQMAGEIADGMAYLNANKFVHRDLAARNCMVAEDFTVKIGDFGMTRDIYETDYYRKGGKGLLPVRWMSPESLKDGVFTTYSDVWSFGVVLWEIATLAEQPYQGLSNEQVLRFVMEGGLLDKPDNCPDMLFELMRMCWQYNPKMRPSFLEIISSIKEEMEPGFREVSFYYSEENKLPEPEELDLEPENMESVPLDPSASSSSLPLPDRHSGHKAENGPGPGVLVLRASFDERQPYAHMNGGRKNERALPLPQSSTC
Protein kinase C theta type (Homo sapiens), sequence (Q04759 whole entry, looked up): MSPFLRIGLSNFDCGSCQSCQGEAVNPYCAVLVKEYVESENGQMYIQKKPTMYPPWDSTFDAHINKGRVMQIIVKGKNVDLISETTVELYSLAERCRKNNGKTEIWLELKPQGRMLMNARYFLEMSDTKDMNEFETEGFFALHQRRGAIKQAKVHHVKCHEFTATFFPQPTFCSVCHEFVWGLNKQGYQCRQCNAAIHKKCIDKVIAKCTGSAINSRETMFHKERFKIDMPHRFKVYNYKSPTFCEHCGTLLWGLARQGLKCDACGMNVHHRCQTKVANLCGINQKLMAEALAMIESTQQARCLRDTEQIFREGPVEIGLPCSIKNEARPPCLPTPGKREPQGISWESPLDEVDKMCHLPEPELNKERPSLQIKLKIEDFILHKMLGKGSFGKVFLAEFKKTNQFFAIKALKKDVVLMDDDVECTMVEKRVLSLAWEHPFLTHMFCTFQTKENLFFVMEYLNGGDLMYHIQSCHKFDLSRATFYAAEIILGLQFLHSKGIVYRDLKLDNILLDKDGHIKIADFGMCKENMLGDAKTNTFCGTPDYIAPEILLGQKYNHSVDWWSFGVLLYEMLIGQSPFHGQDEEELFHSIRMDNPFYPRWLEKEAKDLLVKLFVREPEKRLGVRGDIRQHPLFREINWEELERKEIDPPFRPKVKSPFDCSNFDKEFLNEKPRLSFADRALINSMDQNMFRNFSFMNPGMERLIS

SMILES	residual activity [1]	residual activity [2]	residual activity [3]	residual activity [4]	residual activity [5]	residual activity [6]	residual activity [7]	residual activity [8]	residual activity [9]	residual activity [10]	residual activity [11]	residual activity [12]	residual activity [13]	residual activity [14]	residual activity [15]	residual activity [16]	residual activity [17]	residual activity [18]	residual activity [19]	residual activity [20]
Nc1n[nH]c2nnc(-c3c(-c4ccccc4)nn4ccccc34)cc12	93%	128%	85%	76%	40%	87%	40%	85%	78%	93%	56%	19%	47%	16%	115% (inactive)	100%	56%	12%	96%	49%
O=C1c2ccccc2-[n+]2ccc3c([nH]c4ccccc43)c21	87%	73%	107%	80%	57%	89%	83%	59%	67%	102%	72%	80%	93%	99%	100% (inactive)	105%	83%	71%	101%	100%
Cc1ccc(S(=O)(=O)/C=C/C#N)cc1	98%	94%	102%	87%	82%	98%	97%	75%	107%	96%	80%	90%	97%	77%	109% (inactive)	100%	98%	84%	108%	102%
c1ccc(-c2n[nH]cc2-c2ccnc3ccccc23)nc1	98%	71%	49%	86%	72%	100%	69%	131%	133%	123%	92%	77%	97%	86%	81% (inactive)	91%	65%	22%	101%	66%
Oc1ccc(-c2nc(-c3ccc(F)cc3)c(-c3ccncc3)[nH]2)cc1	105%	55%	10%	59%	24%	98%	45%	113%	141%	92%	100%	70%	101%	75%	109% (inactive)	105%	94%	36%	102%	81%
COc1ccc(OC)c2c(=S)c3ccccc3[nH]c12	73%	114%	56%	85%	70%	101%	95%	103%	136%	86%	77%	63%	81%	89%	109% (inactive)	80%	96%	73%	108%	84%
